Reference: PubChem BioAssay
Active and inactive are the calls of the source.

Columns and labels:
[1] = tested on: Plasmodium falciparum Sir2 (PF13_0152, Sir2A); test: Plasmodium falciparum Sir2A binding compounds – biochemical, small-molecule microarray, 635 nm fluorescence, primary screen (AID 1098); settings: fluorescence 635 nm, higher = more signal;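 further: score merges spot fluorescence intensity with its signal-to-noise ratio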
[2] = probe aDKK1 binding to arrayed compounds – biochemical, biotinylated probe, 635/667 nm fluorescence, primary screen (AID 1099); settings: small-molecule microarray, higher = more signal;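 further: score merges 667nm spot fluorescence with signal to noise across triplicate slides; reference of the scale not given here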
[3] = probe aCHRDL2 binding to arrayed compounds – biochemical, biotinylated probe, 635/667 nm fluorescence, primary screen (AID 1100); settings: small-molecule microarray, higher = more signal
[4] = change in splice reporter luminescence, either direction, cell-based, HEK293, spliceosome inhibition project, primary screen (AID 1101); settings: HEK293 splicing luciferase reporter, 24 h, higher = more signal, called active from +8 up or from −8 down;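 further: HEK293 cells carrying a splicing-competent luciferase reporter gene; test concentration not given here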
[5] = molecular target: Fibroblast growth factor 10 (Homo sapiens) (UniProt O15520); test: compounds binding fibroblast growth factor 10 – biochemical, small-molecule microarray, 635 nm fluorescence, primary screen (AID 1102); settings: FGF10 binding, fluorescence 635 nm, higher = more signal
[6] = tested on: glycogen synthase kinase-3 (GSK3A per assay name; protocol says GSK3B); test: compounds binding glycogen synthase kinase-3 – biochemical, small-molecule microarray, 635 nm fluorescence, GSK3A, primary screen (AID 1103); settings: fluorescence 635 nm, higher = more signal; further: the record names both GSK3A and GSK3B
[7] = molecular target: Epidermal growth factor receptor (Homo sapiens) (UniProt P00533); test: compounds binding epidermal growth factor receptor – biochemical, small-molecule microarray, 635 nm fluorescence, primary screen (AID 1104); settings: EGFR binding, higher = more signal;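 further: score merges 667 nm emission intensity with spot signal to noise over triplicate slides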
[8] = molecular target: Follistatin-related protein 3 (Homo sapiens) (UniProt O95633); test: compounds binding follistatin-related protein 3 – biochemical, small-molecule microarray, 635 nm fluorescence, primary screen (AID 1105); settings: FSTL3 binding, higher = more signal;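 further: score merges emission near 667 nm and signal to noise per printed spot across three slides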
[9] = molecular target: Dickkopf-related protein 1 (Homo sapiens) (UniProt O94907); test: small molecules binding DKK1 protein – biochemical, small-molecule microarray, 635 nm fluorescence scan, primary screen (AID 1106); settings: higher = more signal;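 further: score merges emission near 667 nm with signal to noise over three replicate slides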
[10] = tested on: Inhibin beta A chain (activin A); test: small molecules binding activin A – biochemical, small-molecule microarray, 635 nm fluorescence scan, primary screen (AID 1107); settings: INHBA, higher = more signal;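 further: mouse activin A protein probed at 4.33 µg/mL on printed slides; score merges bound-protein fluorescence near 667 nm with spot signal-to-noise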

Chain of Dickkopf-related protein 1 (Homo sapiens) (O94907 whole entry, looked up): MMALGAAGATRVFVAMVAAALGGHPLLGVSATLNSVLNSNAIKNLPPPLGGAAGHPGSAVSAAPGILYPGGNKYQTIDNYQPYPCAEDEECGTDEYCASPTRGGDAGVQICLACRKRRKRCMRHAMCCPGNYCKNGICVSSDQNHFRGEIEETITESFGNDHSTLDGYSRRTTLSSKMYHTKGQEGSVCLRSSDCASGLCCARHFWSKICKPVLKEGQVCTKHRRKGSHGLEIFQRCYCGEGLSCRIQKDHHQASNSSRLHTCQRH
Chain of Fibroblast growth factor 10 (Homo sapiens) (O15520 whole entry, looked up): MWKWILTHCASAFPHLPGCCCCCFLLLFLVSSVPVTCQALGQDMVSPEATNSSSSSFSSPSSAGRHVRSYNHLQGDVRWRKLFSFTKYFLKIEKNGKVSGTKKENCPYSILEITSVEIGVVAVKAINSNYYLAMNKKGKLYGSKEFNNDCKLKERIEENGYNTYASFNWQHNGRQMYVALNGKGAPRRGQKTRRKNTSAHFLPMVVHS
Chain of Follistatin-related protein 3 (Homo sapiens) (O95633 whole entry, looked up): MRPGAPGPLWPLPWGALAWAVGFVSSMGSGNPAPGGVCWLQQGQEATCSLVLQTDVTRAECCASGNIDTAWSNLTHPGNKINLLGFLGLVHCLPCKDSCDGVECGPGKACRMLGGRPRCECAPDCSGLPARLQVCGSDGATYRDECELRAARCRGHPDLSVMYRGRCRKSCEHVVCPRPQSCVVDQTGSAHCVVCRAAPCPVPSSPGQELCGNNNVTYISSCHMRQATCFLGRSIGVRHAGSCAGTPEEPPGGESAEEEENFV
Chain of Epidermal growth factor receptor (Homo sapiens) (P00533 whole entry, looked up): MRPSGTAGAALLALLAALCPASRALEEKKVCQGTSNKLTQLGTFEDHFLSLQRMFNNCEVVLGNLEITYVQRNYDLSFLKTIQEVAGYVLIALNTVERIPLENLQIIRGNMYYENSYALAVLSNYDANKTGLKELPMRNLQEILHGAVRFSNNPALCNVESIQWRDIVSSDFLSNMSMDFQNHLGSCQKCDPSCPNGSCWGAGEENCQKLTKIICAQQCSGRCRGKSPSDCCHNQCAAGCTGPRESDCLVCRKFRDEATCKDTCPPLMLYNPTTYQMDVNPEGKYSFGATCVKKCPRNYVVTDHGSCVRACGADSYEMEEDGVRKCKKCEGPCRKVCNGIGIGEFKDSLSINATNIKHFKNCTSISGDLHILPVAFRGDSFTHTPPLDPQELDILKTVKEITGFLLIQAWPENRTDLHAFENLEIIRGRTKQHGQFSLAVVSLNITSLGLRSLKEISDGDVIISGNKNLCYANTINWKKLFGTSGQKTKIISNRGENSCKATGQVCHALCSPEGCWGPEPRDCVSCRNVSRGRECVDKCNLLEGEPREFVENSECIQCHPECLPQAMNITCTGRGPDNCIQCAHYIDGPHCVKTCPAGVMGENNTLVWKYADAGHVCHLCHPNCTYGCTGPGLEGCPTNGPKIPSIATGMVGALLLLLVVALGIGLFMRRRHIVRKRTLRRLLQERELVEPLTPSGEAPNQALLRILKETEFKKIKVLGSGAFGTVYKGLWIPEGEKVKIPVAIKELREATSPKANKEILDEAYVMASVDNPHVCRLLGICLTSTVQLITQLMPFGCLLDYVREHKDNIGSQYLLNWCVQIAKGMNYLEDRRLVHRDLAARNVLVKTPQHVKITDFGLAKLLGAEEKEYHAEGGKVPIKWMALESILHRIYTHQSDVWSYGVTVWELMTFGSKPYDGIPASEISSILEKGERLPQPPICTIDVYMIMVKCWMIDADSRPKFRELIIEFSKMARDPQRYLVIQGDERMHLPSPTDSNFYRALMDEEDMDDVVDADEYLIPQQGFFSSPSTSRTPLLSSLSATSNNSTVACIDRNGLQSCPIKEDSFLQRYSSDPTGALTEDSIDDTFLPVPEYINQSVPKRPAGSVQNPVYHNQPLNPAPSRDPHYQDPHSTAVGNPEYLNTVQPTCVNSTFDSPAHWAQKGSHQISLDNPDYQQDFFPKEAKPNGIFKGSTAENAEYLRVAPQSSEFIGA

Row | Structure (SMILES) | composite z-score [1] | composite z-score [2] | composite z-score [3] | z-score [4] | composite z-score [5] | composite z-score [6] | composite z-score [7] | composite z-score [8] | composite z-score [9] | composite z-score [10]
1 | O=C1C[C@@](C(=O)NCc2ccccc2)(c2ccc([N+](=O)[O-])cc2)[C@@H](c2ccc(CO)cc2)N1CC12CC3CC(CC(C3)C1)C2 | 1.62 | -0.387 | -0.371 | -0.859 (inactive) | 1.06 | 1.13 | 0.385 | 0.837 | 0.0703 | 0.0162
2 | COC(=O)[C@@]1(Cc2ccccc2)[C@H]2c3cc(C(=O)N4CCCC4)n(Cc4ccc(O)c(OC)c4)c3C[C@H]2CN1C(=O)c1ccccc1 | 0.117 | 0.611 | 1.08 | -2.95 (inactive) | 0.253 | 0.632 | -0.527 | 0.202 | -0.817 | 0.939
3 | [N-]=[N+]=NCc1ccccc1[C@@H]1OC(c2ccc(OCCCO)cc2)=N[C@]1(CCS(=O)(=O)c1ccccc1)C(=O)N1CCCCC1 | 1.65 | 0.0798 | 0.904 | -0.162 (inactive) | 0.828 | 1.29 | 0.453 | 1.19 | -0.154 | 1.08
4 | C=CC[C@]1(C(N)=O)N=C(c2ccc(OCCCO)cc2)O[C@H]1c1ccccc1 | 1.3 | 0.351 | 1.11 | 0.27 (inactive) | -0.304 | -0.195 | -1.03 | -0.882 | -0.539 | 1.08
5 | COC(=O)C(CC#Cc1ccc2c(c1)[C@]1(C(=O)N2)[C@H](c2ccccc2OCCO)N2[C@H](c3ccccc3)[C@H](c3ccccc3)OC(=O)[C@H]2[C@@H]1C(=O)O)C(=O)OC | 1.49 | 0.666 | 0.0004 | -0.597 (inactive) | 0.738 | 0.93 | 0.28 | 0.356 | 0.278 | 1.04
6 | CCOC(=O)[C@H]1C/C=C/C[C@H](C(=O)OCC)C(=O)O[C@H]2[C@@H](OC)O[C@H](CO)[C@@H](OC(=O)c3ccc(Br)cc3)[C@@H]2OC1=O | -0.009 | -0.444 | 0.44 | -1.25 (inactive) | 0.88 | -0.51 | 0.0445 | 0.366 | 0.34 | 0.802
7 | COC(=O)c1c(CC[C@@H](CO)NC(=O)NCCc2c[nH]c3ccccc23)oc(C(=O)Cc2ccccc2)c1C(=O)OC | 0.176 | -0.281 | -0.805 | -0.251 (inactive) | 0.48 | 0.429 | 0.398 | 0.321 | 0.263 | 0.553
8 | Cc1ccc(S[C@]2(C(=O)O)CC(=O)N(C(C)C)[C@@H]2c2ccc(CO)cc2)cc1 | 0.161 | -0.11 | 0.34 | -0.448 (inactive) | 0.224 | -0.207 | -0.468 | 0.147 | 0.0142 | 0.754
9 | CCCCCCc1nc(-c2ccc(-c3ccc(Cl)c(Cl)c3)o2)cc2c1[Si](C(C)C)(C(C)C)O[C@H]2c1ccccc1 | 0.0593 | -0.294 | 0.0787 | -0.112 (inactive) | -0.515 | -1.26 | -0.287 | -0.737 | 0.0981 | 0.62
10 | COCCOC(=O)N1C(=O)[C@@]2(c3cc(C#Cc4ccc(OC)cc4)ccc31)[C@H](c1ccc(O)cc1)N1[C@H](c3ccccc3)[C@H](c3ccccc3)OC(=O)[C@H]1[C@@H]2C(=O)Nc1nc2ccccc2s1 | 0.666 | -0.037 | 0.0407 | -0.0561 (inactive) | 1.22 | 1.09 | 0.404 | 0.899 | 0.446 | 0.277
11 | CCOc1cc(C(O)C2C=CC3C(=O)N(c4ccccc4)C(=O)C3N2Nc2ccc(C(C)C)cc2)ccc1O (stereo not given) | 1.5 | 0.712 | 1.01 | 0.21 (inactive) | 0.726 | 1.05 | 0.147 | 0.912 | -0.332 | 0.73
12 | O=C(CS)NCCCCCNC(=O)[C@@H]1C[C@@H]2C(=O)NCC(=O)N2[C@@H]1c1ccc(O)cc1 | 0.793 | -0.179 | 0.347 | 0.0774 (inactive) | 0.528 | 0.692 | 0.17 | 0.157 | -0.109 | 0.606
13 | CCN(CC)c1ccc(N2CC=CC34O[C@@H]5/C=C\CCC(C)OC(=O)C5[C@H]3C(=O)N(CCCCCO)[C@@H]4C2=O)cc1 (stereo not given in full) | -1.01 | -0.0549 | 0.288 | 0.292 (inactive) | -0.976 | -1.02 | -0.518 | -0.669 | -0.555 | 0.306
14 | NC(=O)[C@@H]1[C@H]2C(=O)O[C@H](c3ccccc3)[C@H](c3ccccc3)N2[C@H](c2ccc(OCCO)cc2)[C@@]12C(=O)Nc1ccc(C#CC3=CCCCC3)cc12 | 1.36 | -0.134 | -0.233 | -0.857 (inactive) | 1.21 | 1.32 | 0.544 | 0.588 | 0.372 | 0.357
15 | CC(C)N1CC=CC23O[C@@H]4C=CCOC(=O)[C@@H]4[C@H]2C(=O)N(CCCCCO)[C@@H]3C1=O (stereo not given in full) | 0.818 | -0.288 | 0.248 | -1.54 (inactive) | -0.927 | -0.69 | -0.0616 | -0.266 | -0.758 | 0.66
16 | CS(=O)(=O)CCOC(=O)C1=CC(CCCO)=CC(C2CC2)N(Cc2cc3c(cc2Br)OCO3)C=C1C(=O)OCCS(C)(=O)=O (stereo not given) | 0.405 | 0.049 | 0.49 | 1.22 (inactive) | 0.615 | 0.28 | -0.0183 | 0.258 | 0.322 | 1.33
17 | COC(=O)[C@@]1(Cc2ccc(OC)cc2)[C@H]2c3cc(C(=O)N(C)C)n(Cc4ccc(C(F)(F)F)nc4)c3C[C@H]2CN1C(=O)c1ccccc1 | 0.707 | 1.15 | 0.784 | -1.59 (inactive) | 0.081 | -0.178 | 0.189 | -0.015 | -0.557 | 0.663
